Experimental data taken from PubChem BioAssay (NCI).
This is part of a sample that, as a whole, favours compounds with a hit. Of some 83,000 tested, about 20% had one in any assay.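 Testing used 96-well plates and a 48-hour single-concentration exposure. Example: -40 means 40% of the starting cells died.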 Unmarked numbers belong to inactive results. The source made the active and inactive calls. How the source made its calls: active means growth percent below 10; inactive means the rest.

Columns and labels:
Experiment in all cases: NCI-60 one-dose screen, 48 h (100 = growth as untreated, 0 = no growth, -100 = all killed)
Settings in all cases: 10 µM unless noted
SK-MEL-2 melanoma = test system: SK-MEL-2 melanoma
EKVX NSCLC = test system: EKVX NSCLC
SN12C renal = test system: SN12C renal
UO-31 renal = test system: UO-31 renal
TK-10 renal = test system: TK-10 renal
ACHN renal = test system: ACHN renal
CAKI-1 renal = test system: CAKI-1 renal
A498 renal = test system: A498 renal
CCRF-CEM leukemia = test system: CCRF-CEM leukemia
MOLT-4 leukemia = test system: MOLT-4 leukemia

| SMILES | growth (SK-MEL-2 melanoma) | growth (EKVX NSCLC) | growth (SN12C renal) | growth (UO-31 renal) | growth (TK-10 renal) | growth (ACHN renal) | growth (CAKI-1 renal) | growth (A498 renal) | growth (CCRF-CEM leukemia) | growth (MOLT-4 leukemia) |
| --- | --- | --- | --- | --- | --- | --- | --- | --- | --- | --- |
| Cn1cc(-c2nonc2-c2cn(C)c3ccccc23)c2ccccc21 | 35.6% | 40.4% | 43.6% | 40.5% | 62.5% | 44.4% | 31.3% | 12.3% | 9.67% (active) | 17.5% |
| O=C(c1nn(-c2ccccc2)c2c1CC(NCc1ccc(F)cc1)CC2)N1CCCCC1 (stereo not given) | 103% | 97.6% | 105% | 74.2% | 92.5% | 104% | 85% | 120% | 108% | 73.5% |
| Cn1cc(-c2csc(-c3cn(C(=O)OC(C)(C)C)c4ccc(Br)cc34)n2)c2ccnc(Cl)c21 | 96.3% | 87.7% | 93.6% | 96% | 92.9% | 82.8% | 96.4% | 89.6% | 93.1% | 90.9% |
| CN1CCN(c2cc(Nc3cc(C4CC4)[nH]n3)nc(Nc3ccc(CC(=O)NCc4cccc(F)c4)cc3)n2)CC1 | 48.9% | 50.3% | 23.5% | 36.8% | 34.5% | 45.9% | 5.36% (active) | -28.7% (active) | 36.8% | 16% |
| CCOC(=O)c1cc2c(n1Cc1cc(OC)c(OC)c(OC)c1)-c1nc(N)sc1CCC2 | 32.6% | 65.6% | 88.5% | 57% | 74.4% | 77.2% | 55.9% | 7.34% (active) | 41.1% | 66.7% |
| Cc1nc2sc(C(=O)Nc3ccc(Br)cc3)c(N)c2cc1C(O)c1ccccc1 (stereo not given) | 81.5% | 55.3% | 68% | 62.1% | 85.4% | 72.4% | 65% | 51.9% | 43.4% | 26.2% |
| CS(=O)(=O)Nc1cc(-c2ccc3ncnc(Nc4ccc5c(cnn5Cc5cccc(F)c5)c4)c3c2)cnc1Cl | -42% (active) | 4.57% (active) | 3.84% (active) | 15.7% | -15.9% (active) | 18.4% | -27.9% (active) | -48.7% (active) | 12.7% | -10% (active) |
| CCN(CC)CCn1c2ccc(O)cc2c2sc3cc(O)ccc3c(=O)c21 | 57.9% | 48.8% | 20.9% | 26% | 64.9% | 3.32% (active) | 43.5% | 41.6% | 14.6% | 9.25% (active) |
| CC1CN(S(=O)(=O)c2oc(-c3ccc(Cl)cc3)nc2C#N)CC(C)O1 (stereo not given) | 75.5% | 101% | 85.5% | 90.4% | -54% (active) | 28.1% | 91.2% | 78.7% | -2.97% (active) | -10.6% (active) |
| CCOC(=O)C#Cc1c(C(=O)OCC)nnn1Cc1ccc([N+](=O)[O-])cc1 | 109% | 106% | 58.6% | 4.18% (active) | -10.9% (active) | -53.6% (active) | -52% (active) | 107% | -21.3% (active) | 14.9% |
| CS(=O)(=O)Nc1cncc(-c2ccc3ncnc(Nc4cncc(Cl)c4)c3c2)c1 | 67.6% | 96.1% | 84.3% | 77.7% | 65.2% | 96% | 94.9% | 70.5% | 35.7% | 78.4% |
| O=C(c1ccncc1)N1N=C(c2ccc(Cl)cc2)C[C@H]1c1cn(-c2ccccc2)nc1-c1ccccc1 | 110% | 87.2% | 86.6% | 90.1% | 109% | 70.8% | 65.4% | 102% | 78.9% | 70.8% |
| O=C(O)c1ccc(-n2cc(/C=N/Nc3ccccc3)c(-c3ccc(F)cc3F)n2)cc1 | 15.4% | 55.2% | 73.1% | 13% | 57.4% | 47.1% | 28.5% | 81.7% | 26.6% | 38.7% |
| CN(C)CC(C)(C)C(=O)/C=C/c1ccccc1 | -74.2% [25 µM] (active) | -18.5% [25 µM] (active) | -34.1% [25 µM] (active) | -90.3% [25 µM] (active) | -9.48% [25 µM] (active) | -71.4% [25 µM] (active) | -6.22% [25 µM] (active) | -14.7% [25 µM] (active) | 2.8% [25 µM] (active) | -5.22% [25 µM] (active) |
| O=S(=O)(Nc1cc(F)cc(Cl)c1)c1ccc(-c2cnc(C3CC3)o2)cc1 | 52.8% | 38% | 45.8% | 39.3% | 47.7% | 34.4% | 31.3% | -6.52% (active) | 23.6% | 31.9% |
| COc1c(B(O)O)cccc1-c1nc2c(F)cc3[nH]ncc3c2c2c1CCCC2 | -6.26% (active) | 7.37% (active) | 15.8% | -1.82% (active) | 16.2% | 0.144% (active) | -28% (active) | -64.6% (active) | 13.9% | 7.73% (active) |
| CC(=O)/C(=C\c1c(-c2ccccc2)[nH]c2ccccc12)S(C)(=O)=O | 59.9% | 50.4% | 33.4% | 51% | 42.7% | 50.2% | 45.6% | 31.9% | 1.75% (active) | -13.5% (active) |
| O=c1[nH]c(-c2ccccc2)nc2sc3cc(O)ccc3c12 | 103% | 66.4% | 89.1% | 55.9% | 99.9% | 76.2% | 68.9% | 79.3% | 73.1% | 66.9% |
| CCCNC(=O)Nc1ccc2cc3ccc(NC(=O)NCCC)cc3nc2c1 | 84.7% | 97.8% | 94.5% | 76.1% | 115% | 78.1% | 104% | 71.4% | 47.4% | 84.8% |
| NC(=O)c1cc(I)ccc1NC(=O)/C=C/c1ccccc1 | -31.7% (active) | 36.1% | 31.5% | 28.1% | 60.8% | 38.2% | 25.6% | -14.9% (active) | 11.9% | 4.56% (active) |
| O=C(CN1CCOCC1)Nc1nc(-c2cc3ccccc3oc2=O)cs1 | 114% | 99% | 101% | 70.6% | 154% | 93.1% | 82.4% | 102% | 103% | 104% |
| CC(=O)N1N=C(c2ccc(Nc3nc(Nc4ccccc4)nc(Nc4ccccc4)n3)cc2)CC1c1ccccc1 (stereo not given) | 58.6% | 79.7% | 99.6% | 73.5% | 87.7% | 93.5% | 90.2% | 82.4% | 68.2% | 75.1% |
| Cc1[nH]c(C(=O)Nc2ccccc2OC2CCNCC2)c(Cl)c1Cl | 24.2% | 43% | -53.2% (active) | -75.8% (active) | -3.07% (active) | -19.2% (active) | 1.32% (active) | 67.6% | 1.15% (active) | 4.46% (active) |
| Nc1nc2ccc(-c3nc4ccc5[nH]ncc5c4c4c3CCCC4)cc2s1 | 96.5% | 117% | 98.8% | 85.7% | 96.3% | 111% | 99.7% | 109% | 107% | 104% |
| O=C1NC(=C(Cl)Cl)/C(=N\S(=O)(=O)NCc2ccccc2)N1 | 103% | 118% | 90.7% | 94.1% | 107% | 110% | 101% | 104% | 75% | 85.5% |
| Clc1cc(Cl)c(Cl)c(-c2nnc(SCc3ccncc3Br)o2)c1 | 91.8% | 84.5% | 92.3% | 67.4% | 117% | 94.4% | 65.8% | 94.8% | 77.1% | 75.1% |
| Cn1ccnc1C(=O)/C=C/c1ccc(CC(=O)Nc2cc(C(F)(F)F)cc(C(F)(F)F)c2)cc1 | 102% | 89.8% | 67.4% | 63.2% | 106% | 84.5% | 76.4% | 90% | 47.5% | 14.7% |
